What all share (assay): NCI-60 one-dose screen, 48 h (100 = growth as untreated, 0 = no growth, -100 = all killed)
In one test the test system is SR leukemia. The conditions noted are these: 10 µM unless noted.
The next test relates to RPMI-8226 leukemia. Conditions: 10 µM unless noted.
Another test concerns OVCAR-8 ovarian. Conditions: 10 µM unless noted.
Another test concerns OVCAR-5 ovarian. The conditions noted are these: 10 µM unless noted.
In another test the test system is SK-OV-3 ovarian. Conditions: 10 µM unless noted.
A further test has as its system IGROV1 ovarian. The conditions noted are these: 10 µM unless noted.
The next test has as its system OVCAR-3 ovarian. Conditions: 10 µM unless noted.
For a further test, the system named is HS 578T breast. Conditions: 10 µM.
Another test has as its system NCI/ADR-RES ovarian. Conditions: 10 µM unless noted.
In another test the test system is BT-549 breast. Conditions: 10 µM unless noted.
The next test relates to MDA-MB-435 melanoma. The conditions noted are these: 10 µM unless noted.
The next test relates to SW-620 colon. The conditions noted are these: 10 µM unless noted.
In the next test the test system is MCF7 breast. Conditions: 10 µM unless noted.
The next test relates to HCT-116 colon. The conditions noted are these: 10 µM unless noted.
The test system of a further test is HCC-2998 colon. The conditions noted are these: 10 µM unless noted.
For a further test, the system named is KM12 colon. The conditions noted are these: 10 µM unless noted.
Another test relates to T-47D breast. The conditions noted are these: 10 µM unless noted.
A further test has as its system OVCAR-4 ovarian. Conditions: 10 µM unless noted.

This is part of a sample that, as a whole, favours compounds with a hit. Of some 83,000 tested, about 20% had one in any assay.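 Cells were grown in 96-well plates and exposed to the test compound at a single concentration for 48 hours; results are reported as percent growth, with values below 10 considered active.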 Values without a mark were called inactive. Active and inactive are the calls of the source.

With `Cc1ccc(/C=C/C(=N/N=C(N)N)c2ccccc2)cc1`, the growth in the test on SR leukemia is -9.62% (active); in the test with RPMI-8226 leukemia, 11.1%; in the test on OVCAR-8 ovarian it was 24.6%; in the test with OVCAR-5 ovarian it was 54.4%; with SK-OV-3 ovarian, 9.84% (active); in the test with IGROV1 ovarian it was 43.1%. For the same compound, the growth in the test on OVCAR-3 ovarian is -28.6% (active); in the test with HS 578T breast, -5.3% (active); with NCI/ADR-RES ovarian it was 35.2%; with BT-549 breast, 47.7%; in the test on MDA-MB-435 melanoma, -16.9% (active); in the test with SW-620 colon, 25.9%. Besides, the growth with MCF7 breast is 11.6%; with HCT-116 colon, 20.1%; in the test with HCC-2998 colon it was 20.9%; in the test with KM12 colon, 14.8%.

Consider `CCOC(=O)c1ccc(NCCC(=O)O)cc1`, for which the growth in the test with SR leukemia was 103%; in the test with RPMI-8226 leukemia, 115%; with OVCAR-8 ovarian, 104%; in the test with OVCAR-5 ovarian it was 110%; in the test on SK-OV-3 ovarian, 113%; in the test on IGROV1 ovarian it was 112%. The growth in the test with OVCAR-3 ovarian was 138%; in the test on HS 578T breast, 104%; with NCI/ADR-RES ovarian it was 113%; in the test with T-47D breast it was 101%; in the test with BT-549 breast, 110%; in the test on MDA-MB-435 melanoma, 116%. Moreover, the growth is 110% in the test on SW-620 colon, 92.4% in the test with MCF7 breast, 111% in the test with HCT-116 colon and 110% with KM12 colon.

Turning to `CCOC(=O)c1ccc(NC(=O)NC2=NCCS2)cc1`, the growth was 17.6% in the test on SR leukemia; 13.9% with RPMI-8226 leukemia; 27.1% with OVCAR-8 ovarian; 96.5% with OVCAR-5 ovarian; 11.5% with SK-OV-3 ovarian; 21.5% with IGROV1 ovarian. For the same compound, the growth is -53.7% (active) in the test on OVCAR-3 ovarian; 42.7% with HS 578T breast; 35.8% in the test on T-47D breast; 24.2% with BT-549 breast; 48.3% in the test with MDA-MB-435 melanoma; 77.8% in the test with SW-620 colon. For the same compound, the growth with MCF7 breast was 33.4%; in the test on HCT-116 colon it was 93%; in the test with HCC-2998 colon, 45%.

Regarding `O=c1[nH]c2cc(Cl)c(Cl)cc2o1`, the growth in the test on SR leukemia is 126%; in the test on RPMI-8226 leukemia, 111%; with OVCAR-8 ovarian, 104%; with OVCAR-5 ovarian, 113%; in the test with SK-OV-3 ovarian, 107%; in the test on IGROV1 ovarian, 138%. For the same compound, the growth was 102% with OVCAR-3 ovarian; 100% with HS 578T breast; 116% with NCI/ADR-RES ovarian; 121% in the test with T-47D breast; 132% in the test on BT-549 breast; 103% in the test with MDA-MB-435 melanoma. Also, the results for the growth in the test with SW-620 colon, with MCF7 breast and in the test with KM12 colon were 98.9%, 105% and 111%, respectively.

Regarding `CC(C)NCCCCCNc1cc(O)cc2cccnc12`, the growth was 22.5% in the test on SR leukemia; 66.6% in the test with RPMI-8226 leukemia; 31.3% in the test with OVCAR-8 ovarian; 98.8% in the test with OVCAR-5 ovarian; 65.6% in the test on SK-OV-3 ovarian; 32.2% with IGROV1 ovarian. Moreover, the growth was 28.3% in the test on OVCAR-3 ovarian; 88.8% with HS 578T breast; 100% with NCI/ADR-RES ovarian; 31.3% with T-47D breast; 104% with BT-549 breast; 101% with MDA-MB-435 melanoma. For the same compound, the growth with MCF7 breast was 43.3%; in the test with HCT-116 colon, 65.5%; with HCC-2998 colon it was 54.6%; in the test with KM12 colon, 100%.

Turning to `C[C@@H]1C[C@H](N)C[C@H](c2ccncc2NC(=O)c2ccc(F)c(-c3c(F)cccc3F)n2)C1`, the growth in the test on SR leukemia is -17.7% (active); in the test on RPMI-8226 leukemia, 4.68% (active); with OVCAR-8 ovarian, 62.6%; in the test on OVCAR-5 ovarian, 71.3%; in the test on SK-OV-3 ovarian, 62%; with IGROV1 ovarian, 46.5%. Further, the growth in the test on OVCAR-3 ovarian was 74.5%; in the test on NCI/ADR-RES ovarian it was 65.8%; with BT-549 breast, 51.2%; in the test on MDA-MB-435 melanoma, 34.5%; in the test on SW-620 colon, 45.5%; in the test with MCF7 breast, 40.2%. The growth with HCT-116 colon is 48.1%; in the test on KM12 colon, 48.3%.

As to `COc1cc(C2CC(c3cccc(Nc4ccnc5cc(Cl)ccc45)c3)=NN2c2ccc(Cl)cc2)cc(OC)c1OC` (stereo not drawn), the growth in the test with SR leukemia is 55.9%; in the test on RPMI-8226 leukemia, 47.8%; with OVCAR-8 ovarian, 55.2%; in the test on OVCAR-5 ovarian, 80.2%; with SK-OV-3 ovarian it was 92.2%; in the test with IGROV1 ovarian, 39.7%. The growth in the test with OVCAR-3 ovarian was 83.3%; with HS 578T breast it was 64.8%; in the test on T-47D breast it was 30.8%; in the test on BT-549 breast it was 81.7%; in the test on MDA-MB-435 melanoma it was 8.15% (active); in the test on MCF7 breast, 54.8%. Further, the growth is 53% with HCT-116 colon, 87.3% in the test on HCC-2998 colon and 33.9% in the test on KM12 colon.

On to `NC(N)=N/N=C/c1ccccc1`, for which the growth in the test with SR leukemia is 96%; in the test with RPMI-8226 leukemia it was 89.1%; in the test on OVCAR-8 ovarian, 99.5%; in the test on OVCAR-4 ovarian it was 101%; in the test on SK-OV-3 ovarian, 101%; with IGROV1 ovarian, 108%. For the same compound, the growth in the test on OVCAR-3 ovarian was 99.5%; in the test with HS 578T breast it was 101%; in the test on NCI/ADR-RES ovarian, 104%; with T-47D breast it was 94%; in the test on BT-549 breast, 102%; with MDA-MB-435 melanoma, 93.6%. Moreover, the growth is 104% in the test with SW-620 colon; 93% with MCF7 breast; 92.8% in the test with HCT-116 colon; 98.1% with HCC-2998 colon; 103% in the test on KM12 colon.

Turning to `Cc1c(C)c(C)c([N+](=O)[O-])c([N+](=O)[O-])c1C`, the growth is 99.8% in the test with SR leukemia; 119% with RPMI-8226 leukemia; 102% with OVCAR-8 ovarian; 84.5% in the test with OVCAR-5 ovarian; 111% in the test with SK-OV-3 ovarian; 122% with IGROV1 ovarian. Moreover, the growth is 98.5% in the test on OVCAR-3 ovarian; 96.5% in the test on HS 578T breast; 99.4% with NCI/ADR-RES ovarian; 101% with BT-549 breast; 88.6% in the test on MDA-MB-435 melanoma; 106% with SW-620 colon. Moreover, the growth is 97% with MCF7 breast, 109% in the test on HCT-116 colon, 103% with HCC-2998 colon and 98.1% with KM12 colon.

Turning to `O=c1c2sc3ccccc3c2nnn1-c1ccc(F)c(Cl)c1`, the growth with SR leukemia is -42% (active); with RPMI-8226 leukemia, 57.3%; in the test with OVCAR-8 ovarian, 37.7%; with OVCAR-5 ovarian, 51%; with SK-OV-3 ovarian it was -8.62% (active); in the test with IGROV1 ovarian it was 21.2%. The growth in the test on HS 578T breast is 33%; with NCI/ADR-RES ovarian it was 64.5%; in the test with T-47D breast, 45.9%; in the test with BT-549 breast it was 81.6%; in the test on MDA-MB-435 melanoma, 72.3%; in the test on SW-620 colon it was 62.3%. The growth in the test with HCC-2998 colon was 68.7%.

Values taken from PubChem BioAssay (NCI).
